Assay results reported in PubChem BioAssay (NCATS).
Results filed as inconclusive are left out. A call without a number means that no potency is given here. A number with no mark means an inactive call. The source made the active and inactive calls. Unless noted, calls come from the whole dose curve; as a rule, active = well fitted curve in the direction sought with a large enough effect; inconclusive = small, poorly fitted or top-dose-only effect, or another doubt; inactive = no such curve, though single readings can be large; an effect the other way counts as inactive or inconclusive.

Columns and labels:
[1] = target: Luciferin 4-monooxygenase (Photinus pyralis) (UniProt P08659); test: Biochemical firefly luciferase enzyme assay for NPC (AID 624030);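 note: purified P. pyralis luciferase at 10 nM with luciferin and ATP substrate; nearly all actives have a fitted effect of over 70% in size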
Luciferin 4-monooxygenase (Photinus pyralis), sequence (P08659 whole entry, looked up): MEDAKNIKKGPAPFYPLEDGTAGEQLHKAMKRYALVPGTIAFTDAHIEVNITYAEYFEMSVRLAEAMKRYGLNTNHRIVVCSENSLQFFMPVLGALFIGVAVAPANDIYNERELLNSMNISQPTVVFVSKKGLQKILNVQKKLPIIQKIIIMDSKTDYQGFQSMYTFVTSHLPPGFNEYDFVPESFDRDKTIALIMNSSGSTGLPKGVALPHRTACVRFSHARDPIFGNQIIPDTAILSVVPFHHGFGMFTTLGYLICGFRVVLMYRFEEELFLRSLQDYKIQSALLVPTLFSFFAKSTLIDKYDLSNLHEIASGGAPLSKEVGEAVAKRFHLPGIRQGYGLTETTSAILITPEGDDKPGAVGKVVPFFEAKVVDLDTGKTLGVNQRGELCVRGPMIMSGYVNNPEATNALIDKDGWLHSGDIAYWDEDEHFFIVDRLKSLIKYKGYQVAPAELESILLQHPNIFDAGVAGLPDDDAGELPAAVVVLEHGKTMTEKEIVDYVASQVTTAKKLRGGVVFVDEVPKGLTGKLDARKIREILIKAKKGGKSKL
How it was run: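 Counter-screen for direct inhibition of the luciferase enzyme by approved-drug library compounds, run at 10 nM enzyme in 50 mM Tris acetate (final). Luminescence was read within 5 min of enzyme-buffer addition and normalized to PTC124 versus DMSO (0%).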

[2] = S16 Schwann cell PMP22 intronic element beta-lactamase assay (AID 624044; calls by dose curve; note: nearly all actives have a fitted effect of over 15% in size); details: S16 rat Schwann cells, PMP22 element beta-lactamase FRET, 24 h; ratio activity, negative = inhibition: at 38.3 µM (top of the series)
How it was run: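 Beta-lactamase reporter under a PMP22 intronic regulatory element in stable S16 rat Schwann cells; 24 h compound exposure. 460 nm blue signal normalized between DMSO (0%) and potassium clavulanate, with 535 nm FRET tracking viability; curves classed by r2 and response.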

[3] = qHTS profiling for inhibitors of Plasmodium falciparum proliferation (AID 504749); note: nearly all actives have a fitted effect of over 60% in size; note: potency is the fitted concentration of half-maximal effect; details: P. falciparum in erythrocytes, SYBR Green DNA, 72 h, at 28.7 µM (top of the series)
How it was run: (§1)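 Fluorescence of SYBR Green-bound parasite DNA, read at 485/535 nm, served as the growth measure. Infected erythrocytes were cultured with compound 72 h; artemisinin (0.29 uM) and DMSO wells defined the normalization range.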

[4] = test system: C2A; test: as above; details: P. falciparum in erythrocytes, SYBR Green DNA, 72 h; series mostly up to 28.7 µM
How it was run: as §1

[5] = test system: CP192; test: as above; details: P. falciparum in erythrocytes, SYBR Green DNA, 72 h; series mostly up to 28.7 µM
How it was run: as §1

[6] = test system: CP201; test: as above; details: P. falciparum in erythrocytes, SYBR Green DNA, 72 h; series mostly up to 28.7 µM
How it was run: as §1

[7] = test system: CP215; test: as above; details: P. falciparum in erythrocytes, SYBR Green DNA, 72 h; series mostly up to 28.7 µM
How it was run: as §1

[8] = test system: CP237; test: as above; details: P. falciparum in erythrocytes, SYBR Green DNA, 72 h; series mostly up to 28.7 µM
How it was run: as §1

[9] = test system: CP238; test: as above; details: P. falciparum in erythrocytes, SYBR Green DNA, 72 h; series mostly up to 28.7 µM
How it was run: as §1

[10] = test system: CP268; test: as above; details: P. falciparum in erythrocytes, SYBR Green DNA, 72 h; series mostly up to 28.7 µM
How it was run: as §1

[11] = test system: CP269; test: as above; details: P. falciparum in erythrocytes, SYBR Green DNA, 72 h; series mostly up to 28.7 µM
How it was run: as §1

[12] = test system: CP325; test: as above; details: P. falciparum in erythrocytes, SYBR Green DNA, 72 h; series mostly up to 28.7 µM
How it was run: as §1

[13] = test system: ECU; test: as above; details: P. falciparum in erythrocytes, SYBR Green DNA, 72 h; series mostly up to 28.7 µM
How it was run: as §1

[14] = test system: FAB9; test: as above; details: P. falciparum in erythrocytes, SYBR Green DNA, 72 h; series mostly up to 28.7 µM
How it was run: as §1

[15] = test system: JCK; test: as above; details: P. falciparum in erythrocytes, SYBR Green DNA, 72 h; series mostly up to 28.7 µM
How it was run: as §1

[16] = test system: PC49; test: as above; details: P. falciparum in erythrocytes, SYBR Green DNA, 72 h; series mostly up to 28.7 µM
How it was run: as §1

[17] = S16 Schwann cell viability assay (CellTiter-Glo assay) (AID 624031);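 note: cellular ATP luminescence as a viability measure; nearly all actives have a fitted effect of over 70% in size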
How it was run: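 Luminescent ATP read-out (CellTiter-Glo) after 24 h compound exposure of native S16 rat Schwann cells at 37 °C. Signals were normalized between cell-free wells and DMSO-treated cells, set as 0% activity.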

[18] = test system: PC15; test: qHTS profiling for inhibitors of Plasmodium falciparum proliferation (AID 504749); note: nearly all actives have a fitted effect of over 60% in size; note: potency is the fitted concentration of half-maximal effect; details: P. falciparum in erythrocytes, SYBR Green DNA, 72 h; series mostly up to 28.7 µM
How it was run: as §1

[19] = target: Ubiquitin carboxyl-terminal hydrolase 1 (Homo sapiens) (UniProt O94782); test: Inhibitors of USP1/UAF1: Pilot qHTS (AID 504865); note: nearly all actives have a fitted effect of over 35% in size; note: potency is the fitted concentration of half-maximal effect
Ubiquitin carboxyl-terminal hydrolase 1 (Homo sapiens), sequence (O94782 whole entry, looked up): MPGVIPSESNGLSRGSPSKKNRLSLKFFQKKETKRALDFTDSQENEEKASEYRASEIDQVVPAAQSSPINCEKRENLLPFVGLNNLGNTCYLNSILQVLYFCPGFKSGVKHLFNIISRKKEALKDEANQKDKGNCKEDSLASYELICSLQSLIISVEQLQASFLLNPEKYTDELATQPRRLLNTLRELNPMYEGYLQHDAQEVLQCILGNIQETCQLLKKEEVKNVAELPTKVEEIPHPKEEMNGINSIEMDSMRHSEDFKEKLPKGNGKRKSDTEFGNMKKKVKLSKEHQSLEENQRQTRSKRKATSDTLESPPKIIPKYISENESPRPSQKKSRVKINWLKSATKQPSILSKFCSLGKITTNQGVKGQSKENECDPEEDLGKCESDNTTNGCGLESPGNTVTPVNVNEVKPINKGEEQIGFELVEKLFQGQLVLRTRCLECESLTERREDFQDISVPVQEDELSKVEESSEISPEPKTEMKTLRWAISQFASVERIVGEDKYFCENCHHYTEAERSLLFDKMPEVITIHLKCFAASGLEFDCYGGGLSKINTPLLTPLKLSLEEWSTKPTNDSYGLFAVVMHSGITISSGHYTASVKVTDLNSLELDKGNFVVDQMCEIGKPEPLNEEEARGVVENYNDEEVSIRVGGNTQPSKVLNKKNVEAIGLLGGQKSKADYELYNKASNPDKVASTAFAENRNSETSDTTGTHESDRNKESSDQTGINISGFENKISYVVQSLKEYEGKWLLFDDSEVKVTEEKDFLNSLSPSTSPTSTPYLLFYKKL
How it was run: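 1nM USP1/UAF1 + cpd, 15 min RT; start w/ Ub-Rho 150nM final; kinetic FL 480/540 nm, 6 reads q60 s. Buffer 50mM HEPES pH 7.8, 0.5mM EDTA, 1mM TCEP, 0.01% Tween-20, 0.1 mg/ml BSA.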

[20] = target: Cytochrome P450 3A4 (Homo sapiens) (UniProt P08684); test: qHTS Assay for Inhibitors and Substrates of Cytochrome P450 3A4 (AID 884); note: potency is the fitted concentration of half-maximal effect; nearly all actives have a fitted effect of over 50% in size
Cytochrome P450 3A4 (Homo sapiens), sequence (P08684 whole entry, looked up): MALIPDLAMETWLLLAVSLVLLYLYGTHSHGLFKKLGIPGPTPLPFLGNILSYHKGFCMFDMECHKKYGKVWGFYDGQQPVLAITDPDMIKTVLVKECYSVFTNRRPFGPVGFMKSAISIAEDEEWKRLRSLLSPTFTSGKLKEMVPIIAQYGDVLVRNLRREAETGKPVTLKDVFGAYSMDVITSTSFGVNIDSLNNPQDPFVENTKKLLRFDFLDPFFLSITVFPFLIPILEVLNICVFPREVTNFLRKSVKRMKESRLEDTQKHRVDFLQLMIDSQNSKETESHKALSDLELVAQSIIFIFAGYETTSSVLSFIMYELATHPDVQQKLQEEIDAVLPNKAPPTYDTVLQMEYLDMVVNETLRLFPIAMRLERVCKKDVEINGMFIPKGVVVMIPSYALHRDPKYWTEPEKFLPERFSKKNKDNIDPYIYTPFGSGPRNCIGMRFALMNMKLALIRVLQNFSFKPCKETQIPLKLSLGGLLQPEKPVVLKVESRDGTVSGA
How it was run: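 Luminescent readout of luciferin produced by CYP3A4 (20 nM) dealkylation of Luciferin-PPXE, 25 uM (its KM). NADPH-driven reaction ran 60 min at RT after 10 min compound preincubation; data scaled to 57 uM ketoconazole as 100% inhibition.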

C=CC[C@]1(O)CCC2C3CCC4=CCCCC4C3CCC21C (stereo partly specified)
Potency [1]: inactive | Potency [2]: inactive | activity, negative = inhibition ([3]; parasite line A): -16.3% | activity, negative = inhibition ([3]; parasite line B): -3.62% | Potency [4]: inactive | Potency [5]: inactive | Potency [6]: inactive | Potency [7]: inactive | Potency [8]: inactive | Potency [9]: inactive | Potency [10]: inactive | Potency [11]: inactive | Potency [12]: inactive | Potency [13]: inactive | Potency [14]: inactive | Potency [15]: inactive | Potency [16]: inactive

C#C[C@]1(O)CC[C@H]2[C@@H]3CCC4=CC(=O)CCC4(C)[C@H]3CCC21C (stereo partly specified)
Potency [1]: inactive | Potency [17]: inactive | Potency [2]: inactive | activity, negative = inhibition ([3]; parasite line A): -6.98% | activity, negative = inhibition ([3]; parasite line B): 2.88% | Potency [4]: inactive | Potency [5]: inactive | Potency [6]: inactive | Potency [7]: inactive | Potency [8]: inactive | Potency [9]: inactive | Potency [10]: inactive | Potency [11]: inactive | Potency [12]: inactive | Potency [13]: inactive | Potency [14]: inactive | Potency [15]: inactive | Potency [18]: inactive | Potency [16]: inactive

C#CC1(O)C=CC2C3CCC4=CC(=O)CCC4C3CCC21CC (stereo unspecified)
Potency [19]: inactive | Potency [1]: inactive | Potency [17]: inactive | Potency [2]: inactive | Potency [4]: inactive | Potency [7]: 9.53 µM (active) | Potency [8]: 3.55 µM (active) | Potency [9]: inactive | Potency [10]: 7.57 µM (active) | Potency [12]: 12 µM (active) | Potency [13]: inactive | Potency [15]: inactive | Potency [18]: 11.2 µM (active)

Cc1cc2nc3c(=O)[nH]c(=O)nc-3n(C[C@H](O)[C@H](O)[C@H](O)COP(=O)(O)OP(=O)(O)OC[C@H]3O[C@@H](n4cnc5c(N)ncnc54)[C@H](O)[C@@H]3O)c2cc1C
Potency [19]: 50.1 µM (active)

CCCC(C)C1(CC)C(=O)NC(=S)NC1=O (stereo unspecified)
Potency [1]: inactive | Potency [17]: inactive | Potency [2]: inactive | activity, negative = inhibition ([3]; parasite line A): 0.271% | activity, negative = inhibition ([3]; parasite line B): 18% | Potency [4]: inactive | Potency [6]: inactive | Potency [7]: inactive | Potency [8]: inactive | Potency [9]: inactive | Potency [10]: inactive | Potency [11]: inactive | Potency [12]: inactive | Potency [13]: inactive | Potency [14]: inactive | Potency [15]: inactive | Potency [18]: inactive | Potency [16]: inactive

CC(=O)Oc1c2c(c(CC=C(C)C)c3c1C(=O)C1=CC4CC5C(C)(C)OC(C/C=C(\C)C(=O)O)(C4=O)[C@]15O3)OC(C)(CCC=C(C)C)C=C2 (stereo partly specified)
Potency [20]: 12.6 µM (active) | Potency [19]: 12.6 µM (active)

CCCCN(CC)c1c([N+](=O)[O-])cc(C(F)(F)F)cc1[N+](=O)[O-]
Potency [19]: inactive
